Consider 74 compounds from PubChem BioAssay AID2401 (Southern Research Specialized Biocontainment Screening …, 2010).

Hit rate of the full screen: of about 2,200 compounds, about 530 (24%) were called active.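 How the source made its calls: active means inhibition above a set limit at one or more concentrations of the dose series; inactive means inhibition under that limit at every dose.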 A selection follows. Results with a measured potency or affinity are listed apart.

A short description of this assay: nmpC-GFP reporter counter-screen in S. Typhimurium, dose response, counter-screen for PhoP regulon inhibitor project, Salmonella Typhimurium, GFP fluorescence (AID 2401).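 Further: S. typhimurium with Mg-insensitive nmpC-GFP reporter grown at 10 µM Mg2+; drop in reporter fluorescence reflects general culture growth inhibition.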 The conditions noted are these: 4 h; series mostly up to 150 µM. A general note: The purpose of a counterscreen is to sort out artefacts and off-target activity.
Take `C/C(=N/NC(=O)Cc1cccn1C)c1ccccc1`: the result was inactive.

For `Nc1ccc2nc(SCC(=O)Nc3ccc(N4CCOCC4)c(Cl)c3)sc2c1`, the call was inactive.

Turning to `COc1cccc(NS(=O)(=O)c2c(C)cc(C)cc2C)c1`, the result was inactive.

With `COc1ccc(-c2ccc(C#N)c(SCC(=O)NCCc3ccccc3)n2)cc1OC`, the outcome was inactive.

Consider `Cc1ccc(Nc2nc(Cl)nc(N(C)C#N)n2)cc1`, for which the result was inactive.

Take `c1csc(C2Nc3cccc4cccc(c34)N2)c1`: the call was inactive.

On to `Clc1ccc(OCCn2ccnc2)c2ccccc12`, for which the call was inactive.

Turning to `CCOCC(=O)Nc1ccc(F)c(F)c1`, the result was inactive.

`Cc1ncoc1C(=O)Nc1cccc(Cl)c1`: the compound was classed as inactive.

For the compound `COCCNC(=S)N(Cc1cccnc1)Cc1ccc(OC)c(OC)c1`, the outcome was inactive.

For the compound `O=C1NC(=O)C(=C2CCCCCC2)S1`, the result was inactive.

Take `Nc1cc(N2CCCCC2)c(Cl)cc1[N+](=O)[O-]`: the compound was classed as inactive.

With `Cc1ccc(N2C(=O)CC(Nc3ccccc3)C2=O)cc1` (centres undefined), the result was inactive.

As for `COc1ccc(-c2nnc(SCCC(=O)O)n2-c2ccccc2)cc1`, the compound was called inactive.

For `Nc1nc(-c2ccc3c(c2)OCCO3)cs1`, the compound was classed as inactive.

For `Cc1ccc(C)c(NC(=S)NCCSc2ccc(Cl)cc2)c1`, the compound was called inactive.

Consider `CCc1cc2c(NCCC(=O)O)nc(C)nc2s1`, for which the result was inactive.

Consider `CC(=O)Nc1ccc(-c2nnc(SCc3c(C)cc(C)cc3C)n2C)cc1`, for which the compound was classed as inactive.

Consider `c1ccc(CSc2snnc2-c2ccccc2)cc1`, for which the compound was called inactive.

Regarding `CCn1c(SCC(=O)Nc2ccc3c(c2)oc2ccccc23)nnc1-c1ccc(N)cc1`, the compound was called inactive.

Take `NNC(=O)CNC(c1ccccc1)c1cc(Br)ccc1NC(=O)c1ccc(Br)cc1` (centres undefined): the call was inactive.

As for `Cc1cccc(N2CCN(CC(=O)Nc3nccs3)CC2)c1C`, the result was inactive.

Take `FC(F)(F)c1cccc(NC(=S)NCCN2CCOCC2)c1`: the compound was classed as inactive.

Regarding `Cc1cc(C)cc(-n2c(C)cc(C=C(C#N)C#N)c2C)c1`, the call was inactive.

Regarding `CCOC(=O)C1=C(C)Nc2nc3ccccc3n2C1c1cccs1` (centres undefined), the compound was classed as inactive.

On to `Cc1ccc(C(=O)Oc2cccc(NC(=O)c3cccs3)c2)cc1S(=O)(=O)N1CCOCC1`, for which the compound was called inactive.

With `COc1c(Cl)cnn(-c2ccc(C)cc2)c1=O`, the result was inactive.

In the case of `CCc1c(C)c2cc(Cl)c(O)c(CN3CCCCC3)c2oc1=O`, the result was inactive.

Consider `CCc1ccc(NC(=O)c2noc3c2CCc2ccccc2-3)cc1`, for which the compound was called inactive.

Turning to `C=CCOc1ccc(/C=N/NC(=O)CN(c2cc(Cl)ccc2OC)S(=O)(=O)c2ccc(C)c([N+](=O)[O-])c2)cc1`, the compound was called inactive.

`O=C(NCCc1cn2ccccc2n1)c1ccccc1F`: the outcome was inactive.

With `Cc1nc(SCC(=O)NC(C)c2ccccc2)c2oc3ccccc3c2n1` (centres undefined), the outcome was inactive.

On to `COc1ccc(C(=O)N2CCc3cc(OC)c(OC)cc3C2)cc1OC`, for which the result was inactive.

Take `Cc1ccc(S(=O)(=O)NNC(=O)c2ccc(O)cc2)cc1`: the result was inactive.

With `CCOC(=O)c1sc(NC(=O)Nc2ccc(Cl)cc2)cc1C`, the compound was classed as inactive.

Regarding `COc1ccccc1N1CCN(C(=O)c2cccc3c(=O)c(C)c(-c4ccccc4)oc23)CC1`, the compound was classed as inactive.

On to `COc1ccccc1NC(=S)NC(=O)C(C)(C)C`, for which the compound was called inactive.

For the compound `CCc1ccc2[nH]c(=O)c(CN(Cc3ccccc3)C(=O)Nc3ccccc3OC)cc2c1`, the compound was called inactive.

Regarding `CCN1C(=O)N/C(=C/c2ccc(Sc3ccc(C)cc3)o2)C1=O`, the compound was classed as inactive.

Take `CC(=O)c1cccc(NC(=O)Nc2cc3sccc3n2C)c1`: the outcome was inactive.

For `COc1cc(C2SCC(=O)N2c2nnc(C34CC5CC(CC(C5)C3)C4)s2)cc(OC)c1OC` (centres undefined), the result was inactive.

In the case of `Brc1ccc(OCCn2ccnc2)cc1`, the outcome was inactive.

In the case of `CCCCNC(=O)OC1CCS(=O)(=O)C1` (centres undefined), the compound was called inactive.

For `O=c1c(Cl)c(Cl)cnn1Cc1ccccc1Cl`, the compound was called inactive.

For the compound `Cc1ccc(S(=O)(=O)N(CC(=O)N=Nc2c(O)[nH]c3ccccc23)c2ccc(C)c(C)c2)cc1`, the compound was called inactive.

For the compound `Cc1ccccc1C(=O)N(C)Cc1ccccc1`, the call was inactive.

As to `CCc1nc2cc(Cl)c(Cl)cc2[nH]1`, the outcome was inactive.

In the case of `Cc1ccc(S(=O)(=O)c2cn(Cc3ccc(F)cc3)c3cc4c(cc3c2=O)OCO4)cc1`, the call was inactive.

Turning to `CCn1cc(C(=O)O)c(=O)c2cc(Br)ccc21`, the result was inactive.

As for `O=C(Cn1nc(Cc2cccnc2)c2ccccc2c1=O)NCc1ccc2c(c1)OCO2`, the outcome was inactive.

On to `O=C(O)c1cc(NCc2ccc3c(c2)OCO3)ccc1N1CCOCC1`, for which the call was inactive.

Turning to `COc1ccc(OC)c(-c2cc(C(=O)Nc3c(C)nn(Cc4ccccc4)c3C)no2)c1`, the compound was classed as inactive.

`CCS(=O)(=O)Nc1cc(C(=O)OC)ccc1C(=O)OC`: the call was inactive.

Turning to `Cn1nnnc1SCC(=O)NC1CCCCC1`, the result was inactive.

In the case of `COC(=O)c1ccc(NC(=S)Nc2ccc3ccccc3c2)cc1`, the compound was called inactive.

`Cc1nn2c(=O)cc(CSc3nc4ccccc4[nH]3)nc2s1`: the outcome was inactive.

`CCn1ncc(/C=C/C(=O)NCc2cn(C)nc2C)c1C`: the compound was called inactive.

Consider `COc1ccc(S(=O)(=O)N2CCN(Cc3ccccc3)CC2)cc1`, for which the result was inactive.

As for `CCN(CC)S(=O)(=O)c1ccc2[nH]cc(C(=O)NCCc3ccccc3)c(=O)c2c1`, the compound was called inactive.

Turning to `Cc1ccc(C)c(NC(=O)C(Sc2nnc(-c3cccs3)o2)c2ccccc2)c1` (centres undefined), the result was inactive.

Turning to `CN(c1ccccc1)S(=O)(=O)c1ccc(C(=O)Nc2nnc(-c3ccc(F)cc3)o2)cc1`, the result was inactive.

Consider `Oc1ccc(Br)cc1-c1nc2cnccn2c1NC1CCCCC1`, for which the call was inactive.

For `O=C(Nc1ccccn1)NC1CCCCC1`, the outcome was inactive.

Consider `COc1ccc(N2C(=O)C3CCCN3C2c2cccc(C)c2)cc1Cl` (centres undefined), for which the outcome was inactive.

With `O=C(/C=C/c1ccco1)N/C(=C\c1ccccc1)C(=O)NCCc1nc2ccccc2[nH]1`, the compound was called inactive.

Regarding `Cc1ccccc1Nc1nnc(SCC(=O)NC2CCCc3ccccc32)s1` (centres undefined), the compound was classed as inactive.

Turning to `CC(C(=O)NC1CCCc2ccccc21)N1CCN(Cc2ccc3c(c2)OCO3)CC1` (centres undefined), the compound was classed as inactive.

For `Cc1ccc(CNc2oc(-c3cccs3)nc2C#N)cc1`, the result was inactive.

For the compound `CN(CC(=O)N1CCN(c2ccccn2)CC1)S(=O)(=O)c1ccc2ccccc2c1`, the result was inactive.

As for `COc1ccc(C2C(C#N)=C(N)OC3=C2C(=O)CCC3)cc1Cn1cc([N+](=O)[O-])cn1` (centres undefined), the result was inactive.

`COc1ccc(Nc2nnc(SCc3cn4c(C)cccc4n3)s2)cc1`: the compound was called inactive.

On to `Clc1ccc(Nc2ccc(NCc3ccccc3)nn2)cc1`, for which the compound was called inactive.

On to `Cc1cc(N/N=C/c2cccc(Cl)c2)nc(NCc2ccccc2)n1`, for which the outcome was inactive.

Turning to `Cc1ccc(NC(=O)CSc2nnc(C3CCCCC3)n2N)cc1F`, the result was inactive.
